Rows were chosen to be rich in hits. Some 11% of all compounds tested hit in one or more screens of this group.
Pf growth 48h: Primary qHTS for delayed death inhibitors of the malarial parasite plastid, 48 hour incubation; P. falciparum luciferase growth in erythrocytes, 48 h; Potency, µM (highest dose often 28.7 µM), for the others: top-dose activity change, negative = inhibition, actives largely listed as inhibitors; 310,000 tested, 5.9% active
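Compounds are pin-transferred into medium, infected erythrocytes (2% hematocrit, 0.1% parasitemia final) are added, and plates sit one parasite generation at 37 C in 5% CO2. Detection reagent is then added and luminescence measured.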
Pf growth 96h: Primary qHTS for delayed death inhibitors of the malarial parasite plastid, 96 hour incubation | P. falciparum luciferase reporter growth, 96 h | Potency, µM (highest dose often 28.7 µM), for inactives: top-dose activity change, negative = inhibition, actives largely listed as inhibitors | 320,000 tested, 6.9% active | AID 504834, 2011
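Two parasite generations (96 h, 37 C, 5% CO2) of compound exposure in infected erythrocytes (0.05% parasitemia, 2% hematocrit). Luciferase-reporter P. falciparum; decreased luminescence indicates inhibited growth, aimed at apicoplast-acting delayed death.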
AMA1-RON2 inh: qHTS for Inhibitors of AMA1-RON; Towards Development of Antimalarial Drug Lead: Primary Screen. AID 720542, 2013. Plasmodium falciparum AMA1 (3D7) - RON2 peptide interaction. AlphaScreen AMA1-biotinylated RON2 peptide binding. 360,000 tested, 0.2% active. Potency, µM (titrated, usually from 58.2 µM), for inactives: at the highest dose activity change, negative = inhibition, usual class: inhibitors;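 also: 0% = vehicle wells and -100% = peptide control; nearly all actives have a fitted effect of over 45% in size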
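AMA1 (3D7) with his tag at 25 nM final met compounds first, then biotinylated RON2 peptide at 25 nM; detection used donor plus acceptor beads, 10 µg/mL apiece, read by AlphaScreen after 30 min at room temperature.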
AmpC inh detg: qHTS Inhibitors of AmpC Beta-Lactamase (assay with detergent); 370,000 tested, 0.041% active; AmpC hydrolysis of nitrocefin, absorbance 480 nm, 0.01% Triton; P00811; Potency, µM (highest dose often 114 µM), without a hit: top-dose activity change, negative = inhibition, hits mostly inhibitors;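 also: 0% = no-compound wells and -100% = no-enzyme wells; nearly all actives have a fitted effect of over 25% in size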
Target sequence (P00811 whole entry, looked up): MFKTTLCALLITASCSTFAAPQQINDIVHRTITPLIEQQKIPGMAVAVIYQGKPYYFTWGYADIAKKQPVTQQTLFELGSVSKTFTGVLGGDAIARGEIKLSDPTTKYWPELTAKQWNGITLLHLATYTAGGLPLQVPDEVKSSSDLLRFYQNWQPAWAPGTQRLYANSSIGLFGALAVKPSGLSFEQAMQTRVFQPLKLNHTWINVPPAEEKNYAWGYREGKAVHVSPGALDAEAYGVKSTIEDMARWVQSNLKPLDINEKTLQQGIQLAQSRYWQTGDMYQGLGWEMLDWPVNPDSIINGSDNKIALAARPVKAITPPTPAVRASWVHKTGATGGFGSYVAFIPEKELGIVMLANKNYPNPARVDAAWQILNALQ
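20 mM phosphate pH 7.0 + 0.01% (detergent screen) or 0.0001% Triton X-100; 5.3 nM AmpC reagent; cpd preinc 15 min RT; nitrocefin (800 uM stock) to start; A480 q20 s × 4 min; Activity was normalised to no-enzyme and no-compound control wells.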
HCV inh: qHTS Assay for Inhibitors of Hepatitis C Virus (HCV). Huh7.5.1 HCVcc-Cre infection, luciferase reporter, 44 h. Potency, µM (top dose mostly 41.8 µM), for inactives: at the highest dose activity change, negative = inhibition, usual class: inhibitors. 340,000 tested, 3.4% active
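After 44 h co-culture of compound, cells and HCVcc-Cre (~0.5 moi), substrate is added for 15 min at room temperature and luciferase measured over 15 sec. Cells were seeded at 1,000/well and pre-cultured 4 h.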
AmpC inh no detg: qHTS Inhibitors of AmpC Beta-Lactamase (assay without detergent); P00811; AmpC nitrocefin hydrolysis, absorbance 480 nm, 0.0001% Triton; Potency, µM (series often up to 57.1 µM), for the others: at the top dose activity change, negative = inhibition, actives largely listed as inhibitors; 330,000 tested, 0.52% active; AID 485341, 2010;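 also: plate controls were no compound for no effect and no enzyme for full effect; nearly all actives have a fitted effect of over 20% in size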
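20 mM phosphate pH 7.0 + 0.01% (detergent screen) or 0.0001% Triton X-100; 5.3 nM AmpC reagent; cpd preinc 15 min RT; nitrocefin (800 uM stock) to start; A480 q20 s × 4 min; Activity was normalised to no-enzyme and no-compound control wells.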
* = called active by the depositor; [ ] = dose if it differs, or a comment. Calls follow the shape of the dose curve; as a rule, active = well fitted curve in the direction sought with a large enough effect; inconclusive = small, poorly fitted or top-dose-only effect, or another doubt; inactive = no such curve, though single readings can be large; an effect the other way counts as inactive or inconclusive. Unless noted, % is scaled to controls: 0 for no effect and ±100 for the full control effect; potency is read from the fitted curve at half-maximal effect.

Screening Cc1cccc(/C=C/C(=O)c2ccc(NC3=NCCCS3)cc2)c1 returned Pf growth 48h 18%, Pf growth 96h 34%, AMA1-RON2 inh -22%, AmpC inh detg -1%, HCV inh 11µM* and AmpC inh no detg -28%.
For CCCCN(C)C(=O)c1ccc2c(c1)N(Cc1ccc(F)cc1)C(=O)c1ccccc1S2(=O)=O the results were AmpC inh detg 0%.
CCOC(=O)c1[nH]c2cc(OC)c(OC)cc2c1NC(=O)CN1CCN(c2ccc(OC)cc2)C(C)C1 (centres undefined) was read as Pf growth 48h 9.3µM*, AmpC inh detg 0%, HCV inh inconclusive and AmpC inh no detg 229%.
`O=C(CNC(=S)N(Cc1ccc(F)cc1)C1CCCCC1)NCCN1CCOCC1` gave Pf growth 48h inconclusive, Pf growth 96h 112%, AMA1-RON2 inh 3%, AmpC inh detg inconclusive, HCV inh 4% and AmpC inh no detg 147%.
`CCOc1ccccc1NC(=O)COC(=O)c1cn(CC)c2nc(C)ccc2c1=O` gave AmpC inh detg 30%.
Screening Cc1ccc(S(=O)(=O)Nc2cc(C)cn(Cc3ccc(F)cc3)c2=O)cc1 returned Pf growth 48h 0.21µM*, Pf growth 96h inconclusive, AMA1-RON2 inh 9%, AmpC inh detg -2%, HCV inh -12% and AmpC inh no detg -38%.
`CCCn1c(-c2ccc(OC)cc2)nc2nc3ccccc3nc21` gave Pf growth 48h 9%, Pf growth 96h 3.7µM*, AMA1-RON2 inh 31%, AmpC inh detg -8%, HCV inh -2% and AmpC inh no detg -11%.
Screening C=CCNC(=O)/C(C#N)=C/c1c(N2CCN(c3ccc(OC)cc3)CC2)nc2c(C)cccn2c1=O returned Pf growth 48h 13µM*, Pf growth 96h inconclusive, AMA1-RON2 inh inconclusive, AmpC inh detg 0%, HCV inh -12% and AmpC inh no detg 102%.
O=C1CN(C(=O)c2cccc(Br)c2)C(c2ccccc2)c2cc(Cl)ccc2N1 (centres undefined) was read as AmpC inh detg 6%.
`C/C(=N\NC(=O)c1ccc(CN2CCOCC2)cc1)c1ccc([N+](=O)[O-])cc1` gave Pf growth 48h 1%, Pf growth 96h 31%, AMA1-RON2 inh 21%, AmpC inh detg -1%, HCV inh 11µM* and AmpC inh no detg -23%.
`CC(NC(C)c1ccccc1Cl)C(=O)Nc1cccc(S(=O)(=O)N2CCCCC2)c1` (centres undefined) gave Pf growth 48h 10µM*, Pf growth 96h 13µM*, AMA1-RON2 inh 7%, AmpC inh detg -1%, HCV inh inconclusive and AmpC inh no detg 0%.
Cc1cccc(N2CCN(c3nc4ccccc4c4nnc(C)n34)CC2)c1C was read as AmpC inh detg 8%.
For O=C(c1nc(-c2ccccc2)n(-c2ccccc2)n1)N1CCN(S(=O)(=O)c2ccccc2)CC1 the results were Pf growth 48h 9.3µM*, AMA1-RON2 inh 5%, AmpC inh detg -11%, HCV inh -48% and AmpC inh no detg 47%.
`Cc1ccccc1-n1c(-c2ccoc2)nc2ccccc2c1=O` gave Pf growth 48h -21%, Pf growth 96h 4.1µM*, AMA1-RON2 inh -1%, AmpC inh detg 0%, HCV inh inconclusive and AmpC inh no detg 2%.
`COc1ccc(CCNC(=O)Cn2nc(C)c3c(C)n(-c4ccc(C)cc4)nc3c2=O)c(OC)c1` gave Pf growth 48h inconclusive, Pf growth 96h inconclusive, AmpC inh detg -5% and AmpC inh no detg -16%.
COc1ccc(-c2cc(N3CCCC3)n3ncnc3n2)cc1 was read as Pf growth 48h 28%, Pf growth 96h -9%, AMA1-RON2 inh -11%, AmpC inh detg 0%, HCV inh 13µM* and AmpC inh no detg -16%.
For C=C(C)COc1ccc2c(CC)cc(=O)oc2c1C the results were Pf growth 48h 10%, Pf growth 96h 68%, AMA1-RON2 inh 12%, AmpC inh detg 0%, HCV inh 11µM* and AmpC inh no detg -16%.
Screening O=C(CC1NCCC[C@H]1O)Cn1cnc2cc(Br)c(Cl)cc2c1=O (some centres undefined) returned Pf growth 48h 0.6µM* and Pf growth 96h inconclusive.
For CS(=O)(=O)N1CCc2cc(C(=O)Nc3cccc(F)c3)ccc21 the results were AmpC inh detg 23%.
`COc1cccc2c1C(=O)c1c(O)c3c(c(O)c1C2=O)C[C@@](O)(C(=O)CO)C[C@@H]3OC1CC(N)C(O)C(C)O1` (some centres undefined) gave Pf growth 48h 0.43µM*, Pf growth 96h 0.067µM*, AMA1-RON2 inh 25% and HCV inh 1µM*.
For Cc1nc2scc(C)n2c(=O)c1S(=O)(=O)Nc1ccc(N2CCOCC2)c(Cl)c1 the results were Pf growth 48h -5%, Pf growth 96h 9.3µM*, AMA1-RON2 inh 15%, AmpC inh detg 3%, HCV inh inconclusive and AmpC inh no detg 2%.
Screening CCc1cc(=O)oc2cc(OCC(=O)O)c(Cl)cc12 returned Pf growth 48h 7%, AMA1-RON2 inh 15%, AmpC inh detg inconclusive, HCV inh 1% and AmpC inh no detg 1%.
For O=C1C2=C(C(=O)c3ccccc31)C1O[C@](c3ccsc3)(Cc3ccccc31)O2 the results were Pf growth 48h 1.2µM*, Pf growth 96h 39%[5.75 µM], AmpC inh detg -14%[22.9 µM] and AmpC inh no detg -44%[11.4 µM].
For CC1CCN(CC(CS(=O)(=O)c2ccc([N+](=O)[O-])cc2)N2CCC(C)CC2)CC1 (centres undefined) the results were Pf growth 48h inconclusive, Pf growth 96h inconclusive, AMA1-RON2 inh -15%, AmpC inh detg -6%, HCV inh 5µM* and AmpC inh no detg -13%.

Source: PubChem BioAssay (National Center for Advancing Translational Sciences (NCATS))
